In PubChem BioAssay (NCI):
About 79,000 compounds went through this panel and 15% of them were active in at least one assay; those are over-represented in the sample as a whole. Calls of active or inactive are those of the source. Cut-off read from the data, not from the text of the source: active = growth inhibition above about 70%; inactive = the rest.

How the values were obtained:
[1] = NCI Yeast Anticancer Drug Screen. Data for the rad52 strain (AID 147);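 note: 0% = growth of vehicle-treated control cultures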; conditions: S. cerevisiae rad52 mutant growth inhibition, active compounds read high
Summary of the method: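 DNA repair-defective yeast; compound exposure; growth scored against vehicle controls.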

[2] = NCI Yeast Anticancer Drug Screen. Data for the wt1 strain (AID 149);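 note: 0% = growth of vehicle-treated wt1 cultures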; conditions: S. cerevisiae wt1 strain (SPY 50644) growth inhibition, active compounds read high
Summary of the method: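 Compounds are added to wt1 yeast cultures. Growth is then measured. Inhibition is expressed relative to vehicle-treated controls.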

[3] = NCI Yeast Anticancer Drug Screen. Data for the rad50EPP+ strain (AID 151);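 note: 0% = growth of vehicle-treated control cultures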; conditions: S. cerevisiae rad50 mutant strain, active compounds read high
Summary of the method: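 rad50EPP+ yeast treated with test compounds. Readout: growth vs vehicle control.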

[4] = NCI Yeast Anticancer Drug Screen. Data for the rad50 strain (AID 155);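 note: 0% = growth of vehicle-only cultures of the same strain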; conditions: S. cerevisiae rad50 strain growth inhibition, active compounds read high
Summary of the method: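 Inhibition values express reduced yeast growth in compound-treated cultures relative to vehicle-treated controls.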

[5] = NCI Yeast Anticancer Drug Screen. Data for the mec2-1 strain (AID 157); conditions: S. cerevisiae mec2-1 strain, active compounds read high
Summary of the method: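 Growth inhibition is read against vehicle-treated controls after compound exposure of the mec2-1 yeast strain, which is defective in DNA damage repair or cell cycle control.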

[6] = NCI Yeast Anticancer Drug Screen. Data for the rad14 strain (AID 159);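 note: 0% = growth of vehicle-treated control cultures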; conditions: S. cerevisiae rad14 strain growth inhibition, active compounds read high
Summary of the method: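 A mutant yeast strain defective in DNA damage repair is treated with compound; inhibition of its growth is scored against untreated, vehicle-exposed cultures.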

[7] = NCI Yeast Anticancer Drug Screen. Data for the sgs1 mgt1 strain (AID 161);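 note: 0% = growth of cultures given vehicle only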; conditions: S. cerevisiae sgs1 mgt1 strain, active compounds read high
Summary of the method: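 Growth of a repair-deficient yeast mutant was monitored after compound treatment and expressed as inhibition relative to vehicle-treated cultures.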

[8] = NCI Yeast Anticancer Drug Screen. Data for the CLN2oe strain (AID 163);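 note: 0% = growth of vehicle-only control cultures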; conditions: S. cerevisiae CLN2oe strain, active compounds read high
Summary of the method: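 Compound-treated yeast; growth vs vehicle ctrl = % inhibition. Genetically altered strain (cell-cycle control).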

[9] = NCI Yeast Anticancer Drug Screen. Data for the cln2 rad14 strain (AID 165);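 note: 0% = growth equal to vehicle treated cultures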; conditions: S. cerevisiae cln2 rad14 strain, active compounds read high
Summary of the method: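 Growth inhibition, relative to vehicle-treated controls, is the read-out. The test organism is a yeast strain with defined genetic alterations, cln2 rad14.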

[10] = NCI Yeast Anticancer Drug Screen. Data for the bub3 strain (AID 167); conditions: S. cerevisiae bub3 mutant strain, active compounds read high
Summary of the method: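 Steps: expose the mutant yeast strain to compound; grow alongside vehicle-treated cultures; measure growth; express inhibition against the vehicle cultures.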

[11] = NCI Yeast Anticancer Drug Screen. Data for the wt2 strain (AID 169);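 note: 0% = growth of vehicle-treated yeast cultures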; conditions: S. cerevisiae wt2 strain growth inhibition, active compounds read high
Summary of the method: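 Compound exposure of yeast; growth compared with vehicle controls; inhibition reported.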

[12] = NCI Yeast Anticancer Drug Screen. Data for the mlh1 strain (AID 171);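 note: 0% = growth of vehicle-treated control cultures of the same strain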; conditions: S. cerevisiae mlh1 strain growth inhibition, active compounds read high
Summary of the method: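 Compounds are applied to a genetically altered yeast strain, and its growth is compared with that of vehicle-treated cultures to give percent inhibition.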

[13] = NCI Yeast Anticancer Drug Screen. Data for the sgs1 strain (AID 173);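 note: 0% = growth of vehicle-only control cultures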; conditions: S. cerevisiae sgs1 mutant, active compounds read high
Summary of the method: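 Compounds applied to genetically altered yeast; growth compared with vehicle-treated cultures to give % inhibition.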

[14] = NCI Yeast Anticancer Drug Screen. Data for the mlh1 rad18 strain (AID 175); conditions: S. cerevisiae mlh1 rad18 strain growth inhibition, active compounds read high
Summary of the method: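 Cells of a genetically altered yeast strain, deficient in DNA damage repair, were treated with compound. Their growth was then compared with that of vehicle-treated cultures to give inhibition.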

[15] = NCI Yeast Anticancer Drug Screen. Data for the rad18 strain (AID 177); conditions: S. cerevisiae rad18 mutant growth inhibition, active compounds read high
Summary of the method: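 Compounds are applied to a repair-deficient yeast strain, and growth is compared with that of vehicle-treated cultures to give percent inhibition.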

[16] = at 5.0 µM (retest, dose inferred, filed as 0.5)
[17] = at 50.0 µM (retest, dose inferred, filed as 5.0)

Measured: growth inhibition

O=[N+]([O-])c1cn[n+]([O-])c2ccccc12
active: [1]; at 11.0 µM 90% | [1]; at 33.0 µM 97% | [1]; at 100.0 µM 99% | [2]; at 33.0 µM 93% | [2]; at 100.0 µM 99% | [3]; at 3.7 µM 90% | [3]; at 11.0 µM 96% | [3]; at 33.0 µM 99% | [3]; at 100.0 µM 100% | [4]; at 11.0 µM 85% | [4]; at 33.0 µM 97% | [4]; [17] 97% | [4]; at 50.0 µM 89.3% | [4]; at 100.0 µM 99% | [5]; at 33.0 µM 97% | [5]; [17] 99% | [5]; at 50.0 µM 91.8% | [5]; at 100.0 µM 99% | [6]; at 11.0 µM 91% | [6]; at 33.0 µM 99% | [6]; at 100.0 µM 99% | [7]; [17] 99% | [7]; at 50.0 µM 90.3% | [8]; at 33.0 µM 84% | [8]; at 100.0 µM 99% | [9]; [17] 98% | [9]; at 50.0 µM 92% | [10]; at 33.0 µM 99% | [10]; [17] 99% | [10]; at 50.0 µM 89.5% | [10]; at 100.0 µM 99% | [11]; at 11.0 µM 75% | [11]; at 33.0 µM 100% | [11]; at 100.0 µM 99% | [12]; at 33.0 µM 95% | [12]; at 100.0 µM 99% | [13]; at 3.7 µM 71% | [13]; at 11.0 µM 84% | [13]; at 33.0 µM 98% | [13]; at 100.0 µM 98% | [14]; [17] 97% | [14]; at 50.0 µM 92% | [15]; at 1.2 µM 92% | [15]; at 3.7 µM 93% | [15]; at 11.0 µM 95% | [15]; at 33.0 µM 98% | [15]; at 100.0 µM 99%
inactive: [1]; at 1.2 µM 33% | [1]; at 3.7 µM 59% | [2]; at 1.2 µM 0% | [2]; at 3.7 µM 16% | [2]; at 11.0 µM 34% | [3]; at 1.2 µM 61% | [4]; at 1.2 µM 14% | [4]; at 3.7 µM 58% | [4]; [16] 25% | [5]; at 1.2 µM 17% | [5]; at 3.7 µM 10% | [5]; [16] -31% | [5]; at 11.0 µM 52% | [6]; at 1.2 µM 21% | [6]; at 3.7 µM 43% | [7]; [16] 38% | [8]; at 1.2 µM 0% | [8]; at 3.7 µM 11% | [8]; at 11.0 µM 14% | [9]; [16] 7% | [10]; at 1.2 µM -1% | [10]; at 3.7 µM -12% | [10]; [16] -28% | [10]; at 11.0 µM 0% | [11]; at 1.2 µM -18% | [11]; at 3.7 µM 5% | [12]; at 1.2 µM 10% | [12]; at 3.7 µM 6% | [12]; at 11.0 µM 39% | [13]; at 1.2 µM 40% | [14]; [16] 38%

Cc1cc(OCc2nc(N)nc(N)c2-c2ccc(Cl)c(Cl)c2)ccc1[N+](=O)[O-]
active: [4]; [17] 84% | [4]; at 50.0 µM 98.7% | [5]; [17] 87% | [5]; at 50.0 µM 95.8%
inactive: [1]; at 1.2 µM 0% | [1]; at 3.7 µM 1% | [1]; at 11.0 µM 0% | [1]; at 33.0 µM -1% | [1]; at 100.0 µM -2% | [2]; at 1.2 µM 1% | [2]; at 3.7 µM 1% | [2]; at 11.0 µM 3% | [2]; at 33.0 µM 3% | [2]; at 100.0 µM 4% | [3]; at 1.2 µM -1% | [3]; at 3.7 µM -3% | [3]; at 11.0 µM -1% | [3]; at 33.0 µM -1% | [3]; at 100.0 µM -1% | [4]; at 1.2 µM 0% | [4]; at 3.7 µM 6% | [4]; [16] 51% | [4]; at 11.0 µM -3% | [4]; at 33.0 µM 2% | [4]; at 100.0 µM 2% | [5]; at 1.2 µM 2% | [5]; at 3.7 µM 3% | [5]; [16] 48% | [5]; at 11.0 µM 0% | [5]; at 33.0 µM 3%
